Bioassay records (PubChem)
KDM5B inhibitor = KDM5B demethylase inhibition. Q9UGL1. KDM5B demethylase, FDH-coupled NADH fluorescence (FDH is formaldehyde dehydrogenase). Potency, µM (titrated, usually from 57.7 µM), actives largely listed as inhibitors. 220,000 tested, 2.6% active; active means well fitted inhibition curve with a large enough effect; further: nearly all actives have a fitted effect of over 70% in size
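KDM5BΔAP (200 nM final) in 50 mM HEPES pH 7.5, 0.01% Tween-20 was preincubated 10 min at RT with compound over a concentration range. Substrate mix (H3K4me3 12.5 µM, α-KG 25 µM, Fe²⁺, ascorbate, NAD⁺, FDH) was added, and NADH fluorescence change over 30 min gave dose-response curves.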
Large screens that a line does not name were inactive. The sample as a whole holds a higher share of hits than the screen did.

O=C(N1CCCCC1)N1CCN(c2cc(Cl)ncn2)C(=O)C1	none
CCCOC(=O)c1ccc(Nc2nc(C(=O)OCC)nc3ccccc23)cc1	none
Cc1nc(N2CCCC2)ncc1C(=O)N1CCN(c2ccc(Cl)cc2)CC1	none
O=C(O)C1CCN(C(=O)c2cc(-c3ccccc3)nc3ccccc23)CC1	none
COc1ccc(NS(=O)(=O)c2cc(-c3cnc(C)o3)ccc2OC)cc1	none
NS(=O)(=O)c1ccc(N/N=C/c2cccc3ccccc23)c([N+](=O)[O-])c1	none
CS(=O)(=O)Oc1ccc2c(c1)O/C(=C\c1ccc(Cl)cc1)C2=O	none
CCCc1nc(C(=O)NC2CCCc3nc(N(C)C)ncc32)cs1 (stereo unspecified)	KDM5B inhibitor 25.1µM
COc1ccc(-c2ccnc(N[C@H]3CO[C@H]4[C@@H]3OC[C@@H]4NS(=O)(=O)c3ccc(C)cc3)n2)cc1	none
Cc1cc(C(=O)NC2CCN(Cc3ccccc3)CC2)c2c(C)nn(-c3ccccc3)c2n1	none
COc1cccc(NC(=O)C(C)Sc2nncn2-c2ccccc2)c1 (stereo unspecified)	none
CCCOc1cc2cc(C(=O)c3ccccc3O)cnc2cc1OCCC	none
COC(=O)[C@@H]1Cc2c([nH]c3ccccc23)[C@H]2C[C@@H](NCCN(C)C)C[C@@H](c3cccc(Cl)c3)N21	none
COc1ccc(C(=O)NCC2Cn3cccc3C(=O)N2CC(C)C)cc1 (stereo unspecified)	none
CCOC(=O)C(NC(=O)c1ccccc1)C(C)C (stereo unspecified)	none
COc1ccc2cc(CN3CCCC(C#N)C3)c(-c3cccs3)nc2c1 (stereo unspecified)	KDM5B inhibitor 31.6µM
O=C1NCCCCCCN[C@H]2C[C@H](C(=O)N3CCc4ccccc4C3)C[C@@H]12	none
O=C(CN1CCN(C(=O)CCc2ncc(-c3c(F)cccc3F)o2)CC1)Nc1cccc(F)c1	none
CCN(CC)C(=O)C(Sc1nnc(-c2ccc(Cl)cc2Cl)n1N)c1ccccc1 (stereo unspecified)	none
O=C(NCCNC(=O)c1cc2ccccc2[nH]1)C(=O)NC1CC1	none
CN(C)Cc1nnc(C2CC(NC(=O)c3cnc4c(c3)CCC4)C2)n1C (stereo unspecified)	none
Cn1cnc2cc(-c3ccc(F)cc3)cc(C(=O)NCc3cccnc3)c21	KDM5B inhibitor 32µM
COc1ccccc1-c1[nH]nc2ncc(C(=O)N3C[C@@H](C)O[C@@H](C)C3)nc12	none
COc1cc(CN2CCCC3(Cc4ccccc4CNC3=O)C2)cc(OC)c1 (stereo unspecified)	none
COc1cc(-c2cn(C)c(=O)n3cc(CNc4ccccc4)nc23)ccn1	none
Cc1cc(C)c2c(=O)cc(C(=O)N(Cc3ccco3)C3CCS(=O)(=O)C3)oc2c1 (stereo unspecified)	none
Nc1ccc(C(=O)NCc2cccnc2)cc1	none
CCN(CC)Cc1cc(C(=O)N[C@H](c2cccs2)C2CC(O)C2)c(C)o1 (stereo partly specified)	none
Cc1cc(-c2cc(-c3cccs3)nc3c(C)noc23)ccn1	KDM5B inhibitor 28.2µM
O[C@@H]1C[C@@H](c2nc(-c3ccccn3)no2)N(Cc2cc3ccccc3o2)C1	KDM5B inhibitor 31.6µM
Cc1ccc(-c2cc(N3CCC(CNC(=O)c4ccc(=O)[nH]c4)CC3)n[nH]2)cc1	none
Fc1ccc(CN2Cc3[nH]cnc3C[C@H]2c2nc(-c3ccc(F)c(Cl)c3)no2)cc1	KDM5B inhibitor 35.5µM
O=C1c2c(nc(CNCc3cccnc3)n2Cc2ccccc2)NCCN1Cc1cccc(Cl)c1	none
N#Cc1ccsc1NC(=O)CSc1nnc(-c2ccccc2F)n1C1CCCCC1	none
O=S(Cc1ccc(F)cc1)Cc1cccc(C(F)(F)F)c1 (stereo unspecified)	none
Cc1ccc(Cl)cc1N(CC(=O)N1CCCC1)S(=O)(=O)c1ccccc1	none
Cc1ccc2oc([C@H]3CCN(Cc4c[nH]c5ccccc45)C3)nc2c1	KDM5B inhibitor 12.6µM
O=C(NCC1CC1)c1noc(-c2ccccc2F)n1	KDM5B inhibitor 20µM
Cc1cc(C(=O)NCc2ccnc(N3CCCC3)c2)on1	none
COc1ccc2c(C)c(CCC(=O)NCc3ccc4c(c3)OCO4)c(=O)oc2c1C	none
COc1ccc(NC(=O)c2cc3c(N4CCSCC4)nc(C)cn3n2)cc1F	KDM5B inhibitor 28µM
O/N=C/c1cccc(OCc2ccccc2)c1	none
C[C@H](Nc1ncnc2sc3c(c12)CCC3)C(=O)O	none
CCc1cc2c(=O)c(-c3nncn3-c3ccccc3)coc2cc1OCC(=O)NCC(=O)O	none
O=C(CCC(=O)N1CCC(c2noc3ccc(F)cc23)CC1)N1CCCC1	none
C[C@]1(O)CCN(C(=O)CCc2c[nH]c3ccccc23)C[C@@H]1O	none
COc1ccc(-c2noc([C@@H]3CCCN3C3CCCCC3)n2)cn1	none
COc1cc(F)ccc1-c1cc(C(=O)NCc2cccnc2)c2c(c1)ncn2C	KDM5B inhibitor 35µM
C[S+](=O)([O-])Nc1cccc(Nc2cnc3ccc(-c4ccccc4)nn23)c1	none
COc1ccc(-c2noc([C@@H]3CCCN3C(=O)c3ccc(C)nc3)n2)cc1	none
CCn1ncc(C(=O)N[C@@H]2CN(c3ncccn3)C[C@H]2CN(C)C)c1C	KDM5B inhibitor 25.1µM
O=C(/C=C/c1ccc(C(F)(F)F)cc1)c1cccc(N2CCCC2=O)c1	none
O=C(O)C1CCc2sc(C(=O)N3CCCC3)cc2C1 (stereo unspecified)	none
O=C(NCCc1cccnc1)c1ccc(F)cc1F	none
CCOc1cccc(C2CC(=O)Nc3c2c(=O)nc(SCc2ccccc2Cl)n3C)c1 (stereo unspecified)	none
COc1cccc(NC(=O)CCc2ncc(-c3ccc(C)cc3)o2)c1	none
COc1ccc2c(c1)OCC(C(=O)NCc1csc(N3CCCC3)n1)C2 (stereo unspecified)	KDM5B inhibitor 14µM
CC(C)CCNC(=O)c1cc2ccccc2oc1=O	none
Cc1ccc(CN2CCC(N3CCCCCC3=O)CC2)cc1	none
Cc1nn2c(c1-c1ccnn1C(C)C)N(Cc1ccc(C(=O)O)s1)CCC2	KDM5B inhibitor 25.1µM
Cc1cc(=O)n(CC(=O)Nc2cccc(Cl)c2C)c(N2CCN(c3ccccc3)CC2)n1	none
O=C(CCC1CCCC1)NCCc1noc(C2CC2)n1	none
Cc1cccc(NC(=O)c2ccc(S(=O)(=O)NCc3cccnc3)cc2)c1C	none
Cn1c(=O)c2c(nc(NCCCc3ccccc3)n2Cc2ccccc2F)n(C)c1=O	none
COc1ccc(NC(=O)c2cc(C3CC3)nc3c2c(C)nn3-c2ccccc2)c(OC)c1	none
CCOc1ccc(Cl)cc1CN(C)c1cc(C2CC(O)C2)nc(N)n1 (stereo unspecified)	none
COc1cccc(-c2nc(N3CCOCC3)cc3c2CN(CC2CC2)C3=O)c1OC	KDM5B inhibitor 35µM
Cc1ccc(NS(=O)(=O)c2ccc(-c3cnc(C)o3)cc2)c(C)c1	none
O=C(NCc1nnc2c(-c3nc(C4CC4)no3)cccn12)c1cc(F)ccc1F	KDM5B inhibitor 28.2µM
COc1cccc(NC(=O)c2ccnc(-c3nnc4ccc(N5CCN(C)CC5)nn34)c2)c1	none
COc1ccc(C(=O)N2CCN(Cc3ccc(=O)n(C)c3)CC2)cn1	none
COc1ccc(C(=O)N2CCCn3cc(-c4ccccc4F)nc32)cn1	none
COCCn1c(SCC(=O)NC2CC2)nc2ccccc21	none
Cc1cccc(CNC(=O)NCC2CCN(Cc3ccncc3)C2)c1 (stereo unspecified)	KDM5B inhibitor 14.1µM
Cc1nc(-c2ccncc2)[nH]c(=O)c1CC(=O)N(C)C(C)CC(C)C (stereo unspecified)	none
CCc1ccccc1NC(=O)Cn1ccn2nc3c(c2c1=O)CCCC3	KDM5B inhibitor 35µM
